Laboratory results from PubChem BioAssay (NCI).
Where “and” joins values, the source holds several entries; their conditions need not be identical. Identical values can stand only once. This is part of a sample that, as a whole, favours compounds with a hit. Of some 83,000 tested, about 20% had one in any assay.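 Compound tested at a single concentration for 48 hours in 96-well plates; a percent growth value below 10 was scored as active.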 Calls of active or inactive are those of the source.

The compounds below were run on HOP-62 NSCLC (assay: NCI-60 one-dose screen, 48 h (100 = growth as untreated, 0 = no growth, -100 = all killed)). Settings: 0.01 µM.
Experimental: Growth inhibition of the HOP-62 human Non-Small Cell Lung tumor cell line is measured as a screen for anti-cancer activity. Cells are grown in 96 well plates and exposed to the test compound for 48 hours. Compounds are tested at a single concentration, which is 10^-5 M for most compounds. The reported endpoint is percent growth (GI% or GIPRCNT), where numbers from 0 - 100% represent growth inhibition, and numbers from -100% - 0 represent cell death. For example, a value of 40 represents 60% growth inhibition. A value of 0 means no net growth occurred over the course of the experiment. A value of -40 indicates 40% of cells at the beginning of the experiment died by the end of the experiment. A value of -100 means all cells are dead at the end of the experiment.
NCI-60 Human Tumor Cell Lines Screen was performed using the standard one-dose NCI protocol, which is described in more detail at https://dtp.cancer.gov/discovery_development/nci-60/default.htm.
Compounds with GIPRCNT values below 10 were considered active. Activity score was based on GIPRCNT using the following formula: […]
Score is 0 for GIPRCNT values of 100 or above, 50 for GIPRCNT values of 0, and 100 for GIPRCNT values of -100.

Structure (SMILES) | growth
CC(=O)O[C@H]1C(=O)[C@@]2(C)[C@H]([C@H](OC(=O)c3ccccc3)[C@]3(O)C[C@H](OC(=O)[C@H](O)[C@@H](NC(=O)c4ccccc4)c4ccccc4)C(C)=C1C3(C)C)[C@]1(OC(C)=O)CO[C@@H]1C[C@@H]2O | 48.2% (inactive)

Same assay, conditions: 2.5 µM

Structure (SMILES) | growth
CC(=O)O[C@H]1C(=O)[C@@]2(C)[C@H]([C@H](OC(=O)c3ccccc3)[C@]3(O)C[C@H](OC(=O)[C@H](O)[C@@H](NC(=O)c4ccccc4)c4ccccc4)C(C)=C1C3(C)C)[C@]1(OC(C)=O)CO[C@@H]1C[C@@H]2O | 12.5% (inactive)

Same assay, conditions: 5 µM

Structure (SMILES) | growth
CC(=O)O[C@H]1C(=O)[C@@]2(C)[C@H]([C@H](OC(=O)c3ccccc3)[C@]3(O)C[C@H](OC(=O)[C@H](O)[C@@H](NC(=O)c4ccccc4)c4ccccc4)C(C)=C1C3(C)C)[C@]1(OC(C)=O)CO[C@@H]1C[C@@H]2O | 15.4% (inactive)

Same assay, conditions: 10 µM

Structure (SMILES) | growth
CN(C)c1ccc(/C=C/c2ccnc3ccccc23)cc1N | 77.2% (inactive)
Nc1nc(N)c2cc(Sc3ccc4ccccc4c3)ccc2n1 | 65% (inactive)
O=C(NC(=S)Nc1ccccn1)c1ccccc1 | 106% (inactive)
CC1CCC2(C(=O)O)CCC3(C)C(=CCC4C5(C)CC(O)C(O)C(C)(CO)C5C(O)CC43C)C2C1C (stereo not given) | 111% (inactive)
S=C1SCN(CCc2ccccc2)CN1CCc1ccccc1 | 87.6% (inactive)
O=C1c2ccccc2CCC1(Br)Br | 96.5% (inactive)
Cc1cc(O)c2c(c1O)C(=O)C13C(=C2O)C(=O)C2C(O)C1C1C(O)C3C(=O)C3=C(O)c4c(O)cc(C)c(O)c4C(=O)C321 (stereo not given) | 3.99% (active)
O=C1C=CC(=O)N1c1ccc(N2C(=O)C=CC2=O)cc1 | 86.8% (inactive)
O=C1c2cccc3cc([N+](=O)[O-])cc(c23)C(=O)N1CCN1CCCC1 | -23.3% (active)
S=P(N1CC1)(N1CC1)N1CC1 | 109% (inactive) and 36.8% (inactive)
Cn1c2nc3ccccc3c-2nc2ccccc21 | 80.5% (inactive) and 85.1% (inactive)
O=[N+]([O-])c1cc(S(=O)(=O)Nc2ccccc2)ccc1Cl | 104% (inactive)
COc1cccc(C(c2cc3c(cc2O)OCO3)N2CCOCC2)c1OC (stereo not given) | 101% (inactive)
CC(=O)O[C@H]1C(=O)[C@@]2(C)[C@H]([C@H](OC(=O)c3ccccc3)[C@]3(O)C[C@H](OC(=O)[C@H](O)[C@@H](NC(=O)c4ccccc4)c4ccccc4)C(C)=C1C3(C)C)[C@]1(OC(C)=O)CO[C@@H]1C[C@@H]2O | 30.7% (inactive) and 6.92% (active)
CN(C)CCNc1cccc2sc3ccc(O)cc3c(=O)c12 | 46.2% (inactive)
O=C(O)c1ccccc1.[Ag] | 108% (inactive)
O=c1[nH]cc(/C=N\Nc2ccccc2)c(=O)[nH]1 | 62.7% (inactive)
CC[C@@]1(OC(=O)CN(C)C)C(=O)OCc2c1cc1n(c2=O)Cc2cc3c(N)cccc3nc2-1 | -5.79% (active)

Structure (SMILES) | growth
O=C(CNS(=O)(=O)Cc1ccccc1)NNc1ccccc1 | 46.3% (inactive)
Cc1cc(Cl)ccc1NC(=O)/C(Cl)=C1/Sc2ccccc2NC1=O | 91% (inactive)
COc1cc(N)ccc1Nc1c2ccccc2nc2ccccc12 | 83.6% (inactive)
CN(CC(=O)O)c1ccc(/C=C/c2ccnc3ccccc23)cc1 | 83.5% (inactive)
O=Nc1ccc(Nc2ccccc2)cc1 | 111% (inactive)
Cc1cc(C)c(N2C(=O)CC(Sc3ccccc3N)C2=O)c(C)c1 (stereo not given) | 70.4% (inactive)
COc1ccc(N)c2c1C(=O)c1ccccc1C2=O | 111% (inactive)
COc1ccc2oc(-c3ccc(Cl)cc3)c(N3CCN(C)CC3)c2c1 | 51.9% (inactive)
NCc1c(O)ccc2ccccc12 | 90.7% (inactive)
COc1ccc(C(C#N)=C2C=CC(=NO)C=C2)cc1 | 47.7% (inactive)
O=S(=O)(c1cc(Cl)ccc1O)c1cc(Cl)ccc1O | 83.7% (inactive)
Cn1ncc2cc3c(Nc4ccc(Cl)cc4)cccc3nc21 | 89.3% (inactive)
Cc1c(-c2ccccc2)[nH]c2ccccc12 | 104% (inactive)
Cc1cc(N=C2C=CC(=[N+](C)C)C=C2)c(N)cc1N | 101% (inactive)
C=C1N(C)c2ccc(Cl)cc2C1(C)C | 63.6% (inactive)
N#CC(=C1C=CC(=NO)C=C1)c1ccccc1 | 6.93% (active)
CCOC(=O)[C@]1(Br)CC[C@@]1(Br)C(=O)OCC | 127% (inactive)
N#C/C(=C/N1C(=O)/C(=C/c2ccc([N+](=O)[O-])cc2)SC1=S)c1nc2ccccc2s1 | 82.4% (inactive)

Same assay, conditions: 100 µM

Structure (SMILES) | growth
S=P(N1CC1)(N1CC1)N1CC1 | 47.9% (inactive)
